Screening results as filed in PubChem BioAssay.
Cycloheximide cs = counter-screen for Shiga toxin inhibitors: cycloheximide protein synthesis inhibition; cell reporter, cycloheximide protein synthesis inhibition counterscreen; max response, %; 12% of 300,000 active; in the data active = max response mostly above about 13%, no sharp cut-off; inactive = mostly below about 14%; note: read at 38.3 µM for the half of the compounds with a filed dose; 0% is about no effect
Shiga inhibitor = Shiga toxin inhibition. AID 2315. inhibition, % at 38.7 µM. 9.2% of 290,000 active. Vero cells, Shiga toxin protein synthesis inhibition reporter; in the data active = inhibition mostly above about 28%, no sharp cut-off; inactive = mostly below about 43%; note: 0% is about no effect
LmPK inhibitor = LmPK (Leishmania mexicana) enzyme inhibition; purified LmPK, Kinase-Glo ATP luminescence, 1 h; Potency, µM (series often up to 57.5 µM), inactives show top-dose activity change, negative = inhibition, most hits filed as inhibitors; 0.37% of 290,000 active; AID 1721; note: potency is the fitted concentration of half-maximal effect; % is set by controls: 0 for no effect and ±100 for the full control effect
Target sequence (Q27686 whole entry, looked up): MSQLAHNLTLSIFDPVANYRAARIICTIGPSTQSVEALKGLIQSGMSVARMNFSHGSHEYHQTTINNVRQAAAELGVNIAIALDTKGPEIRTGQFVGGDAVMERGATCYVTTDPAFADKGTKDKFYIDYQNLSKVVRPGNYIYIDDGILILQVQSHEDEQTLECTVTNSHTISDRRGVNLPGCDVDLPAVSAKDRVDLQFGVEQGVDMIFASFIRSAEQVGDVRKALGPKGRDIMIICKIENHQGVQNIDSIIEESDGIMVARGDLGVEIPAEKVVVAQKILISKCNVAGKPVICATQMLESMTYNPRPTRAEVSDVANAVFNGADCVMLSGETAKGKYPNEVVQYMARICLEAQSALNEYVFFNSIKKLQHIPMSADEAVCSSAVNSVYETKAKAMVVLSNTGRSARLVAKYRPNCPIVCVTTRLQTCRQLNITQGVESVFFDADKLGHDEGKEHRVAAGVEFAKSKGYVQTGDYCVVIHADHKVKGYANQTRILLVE
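qHTS format; LmPK 0.1 nM; substrates PEP 0.5 mM and ADP 0.1 mM. One-hour room-temperature incubation, then coupled luciferase luminescence; 0.5 nM enzyme wells mark activation.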
Tb PYK inh = inhibitors of Trypanosoma brucei pyruvate kinase; TbPYK enzyme, Kinase-Glo Plus ATP luminescence, 45 min; 0.12% of 410,000 active; AID 624173; Potency, µM (series often up to 76.8 µM), inactives show top-dose activity, negative = inhibition, hits mostly inhibitors; note: potency is the fitted concentration of half-maximal effect; % is set by controls: 0 for no effect and ±100 for the full control effect; nearly all actives have a fitted effect of over 50% in size
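T. brucei PYK with substrate was exposed to pin-transferred compounds across a concentration series, then started with 130 uM ADP (final). After 45 min at room temperature, Kinase-Glo Plus luminescence was read, normalized and curve-fitted.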
Sm TGR inh = S. mansoni TGR enzyme inhibition; Q962Y6; purified TGR, DTNB reduction, TNB absorbance 405 nm; Potency, µM (top dose mostly 114 µM), for the others: at the top dose activity change, negative = inhibition, usual class: inhibitors; 3% of 360,000 active; AID 485364; note: potency is the fitted concentration of half-maximal effect; % is set by controls: 0 for no effect and ±100 for the full control effect; nearly all actives have a fitted effect of over 60% in size
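TGR 20 nM + NADPH 100 uM (dispensed conc.), cpd preinc 15 min RT; start with NADPH (500 uM addition) then DTNB (15 mM addition). Kinetic TNB absorbance, 405 nm filter. Four-parameter Hill fit across titration.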
FBPA Giardia inh = Giardia lamblia aldolase inhibition; Potency, µM (titrated, usually from 59.6 µM), without a hit: at the top dose activity, negative = inhibition, most hits filed as inhibitors; purified Giardia FBPA; A8B2U2; 0.71% of 290,000 active; AID 2451; note: potency is the fitted concentration of half-maximal effect; % is set by controls: 0 for no effect and ±100 for the full control effect; nearly all actives have a fitted effect of over 55% in size
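40 nM FBPA preincubated 10 min at RT with compound (up to 57.5 uM final), then substrate plus GAPDH/TPI/NAD/arsenate coupling and diaphorase/resazurin added. Fluorescence read after 20 min at RT, 525/598 nm.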
The depositor's hits bear a star; ? = inconclusive; nt = not tested or not shown; [ ] = dose if it differs, or a comment. Shown is part of a subset that was picked to be rich in hits. Unless noted, calls come from the whole dose curve; as a rule, active = well fitted curve in the direction sought with a large enough effect; inconclusive = small, poorly fitted or top-dose-only effect, or another doubt; inactive = no such curve, though single readings can be large; an effect the other way counts as inactive or inconclusive.

SMILES	Cycloheximide cs	Shiga inhibitor	LmPK inhibitor	Tb PYK inh	Sm TGR inh	FBPA Giardia inh
N/C(Cc1cccs1)=N\OC(=O)COc1ccccc1Cl	59.7*	119.3*	-5.7%	2.1%	-11.2%	-3.8%
Cc1cc(C(=O)Nc2nncs2)oc1C	1.3	nt	1.4%	2.9%	-6.8%	-14.2%
N#Cc1cc2cc3c(cc2nc1Cl)OCCO3	nt	nt	nt	-2.8%	nt	nt
CCOCCCNC(=O)c1ccc(OC)cc1	21.2*	32.1	-0.9%	13.5%	-22.3%	-0.3%
O=C(NCCCn1ccnc1)c1cc(-c2cccs2)on1	45.7*	153.6*	0.1%	-3.9%	-1.2%	2.5%
CCCCOc1ccc(C(=O)OCC(=O)NC2CCCC2)cc1	-5.0	-10.6	-2.8%	-1.4%	3.9%	-6.2%
O=C(NN1CCOCC1)c1ccc(Cl)c([N+](=O)[O-])c1	26.6*	61.5*	0.5%	6.4%	5.8%	4.4%
COc1ccc(NS(=O)(=O)c2cc([N+](=O)[O-])ccc2N/N=C/c2c(C)[nH]c3ccccc23)cc1	nt	nt	nt	-4.1%	nt	nt
CN(C)/C=N/C(=S)Nc1ccccc1Cl	39.1*	49.3*	-4.2%	-2.7%	nt	?
CCc1cccc(NC(=O)CSc2n[nH]c(-c3ccccc3Cl)n2)c1	nt	nt	nt	-1.9%	6.6%	nt
CCc1cccc(NC(=O)CSc2ncc3c(n2)-c2cc(Cl)ccc2N(C)S3(=O)=O)c1	nt	nt	nt	0.1%	4.1%	nt
COCCN1CCN(C(=O)C2CCC(=O)N(Cc3ccccc3F)C2)CC1 (configuration not stated)	-0.7	-2.9	0.4%	-2.0%	-11.0%	nt
NCCc1c[nH]c2ccc(O)cc12	41.7*	-13.2	nt	nt	nt	-25.0%
CC(=O)Nc1ccc(NC(=O)CCS(=O)(=O)c2ccc3c(c2)CC(=O)N3C)cc1	nt	nt	nt	-5.7%	14.0%	nt
COc1ccc(Nc2nnc(C)c(=O)[nH]2)c(OC)c1	-1.0	-9.0	-2.7%	8.9%	?	-4.8%
Cc1cc(C)nc(NC(=O)/C=C/c2ccc(Cl)cc2Cl)c1	41.0*	81.2*	-2.2%	-7.7%	28.8%	0.6%
CCN(CC)C(=O)c1cc(-c2ccc(Br)cc2)on1	46.5*	89.9*	0.1%	-6.7%	0.0%	11.1%
Cc1ccc(CSc2nnc(-c3ccc4c(c3)OCO4)o2)cc1	11.9	8.4	4.5%	-2.1%	7.9%	7.3%
COc1cc(/C=C(\NC(C)=O)C(=O)N2CCCCC2)ccc1OC(C)=O	0.5	14.0	1.0%	-3.6%	-3.6%	5.8%
Cc1ccc(N=C2N=C(N)c3ccccc32)cc1C	nt	nt	nt	-9.7%	nt	nt
Cc1cc(NC(=O)CCC(=O)N(CC(=O)NCC2CCCO2)c2ccc(C(C)C)cc2)no1 (configuration not stated)	-4.5	-8.7	-2.7%	0.4%	3.1%	-0.5%
CCCc1cc(=O)[nH]c(SCC(=O)Nc2nc3ccc(OCC)cc3s2)n1	14.4*	51.9*	9.6%	-1.8%	51.5%	6.6%
O=C(N/N=C/c1ccc([N+](=O)[O-])s1)c1ccccc1	20.1*	40.3	-8.7%	-1.5%	-13.3%	-2.9%
Cc1ccccc1Cn1cc(CCC(=O)NC(C)c2ccccc2)c2ccccc21 (configuration not stated)	nt	nt	nt	1.5%	-3.4%	nt
CCC(CC)C(=O)Nc1cccc(C(=O)NCCc2ccc(S(N)(=O)=O)cc2)c1	-2.7	-15.8	6.6%	0.2%	4.7%	3.1%
SMILES	Cycloheximide cs	Shiga inhibitor	LmPK inhibitor	Tb PYK inh	Sm TGR inh	FBPA Giardia inh
CC(=O)NC(CSC(CC(=O)c1ccco1)c1ccc(C)cc1)C(=O)O (configuration not stated)	57.0*	105.4*	?	-5.5%	?	-9.5%
Cn1cc([N+](=O)[O-])c(C(=O)Nc2ccc(C3CCCCC3)cc2)n1	46.2*	86.0*	1.3%	-3.0%	14.6%	-0.5%
O=C1NC(=Nc2ccccc2)S/C1=C/c1cccnc1	14.7	22.8	15.8%	-5.6%	3.5%	-1.8%
N#CC(C#N)=Cc1ccc(C=C(C#N)C#N)cc1	20.0*	27.1	-1.4%	-10.7%	2.24µM*	?
CCOC(=O)N1CCN(C2CC(=O)N(c3ccc(Cl)c(Cl)c3)C2=O)CC1 (configuration not stated)	-0.9	-2.9	-1.5%	-7.2%	20µM*	2.5%
CC(C)Cc1nnc(NC(=O)c2cc3c(s2)CCC3)s1	17.3*	54.6*	-1.2%	-3.7%	0.0%	-0.2%
O=C(COn1nnc2ccccc21)NCC1CCCCC1	28.4*	89.3	-3.2%	-8.3%	3.1%	2.7%
COc1cc(OC)cc(-c2nc3nc(C)c(CCC(=O)Nc4ccc(C)c(C)c4)c(C)n3n2)c1	nt	nt	nt	-3.3%	3.0%	nt
CCN(CC)CC(=O)Nc1c(C)cccc1C	-1.8	12.9	3.8%	-2.0%	nt	12.1%
Oc1cccc(/C=N/Nc2cc(N3CCOCC3)nc(N3CCOCC3)n2)c1	19.3*	-2.1	-1.3%	-7.1%	0.0%	-19.0%
O=C(NCc1ccc2c(c1)OCO2)Nc1ccc(Cl)cc1	24.8*	23.8	-6.6%	-2.8%	20.6%	2.8%
CCCCN(CCCC)CCNC(=O)c1cc(=O)[nH]c2ccc(S(=O)(=O)N3CCCCCC3)cc12	nt	nt	nt	4.0%	-2.6%	nt
COCCCNC(=O)CCCn1c(=O)c2cccn2c2ccccc21	nt	nt	nt	0.4%	-4.1%	nt
O=C(NCc1nc(-c2ccccc2)no1)c1cccs1	7.4	28.6	0.2%	1.2%	3.2%	3.1%
COCC(=O)Nc1ccc(C(=O)Nc2ccccc2Cl)cc1	32.5*	92.1*	-9.1%	nt	5.7%	1.6%
CC(C)(C)c1ccc(-n2nc(C#N)c(Cl)cc2=O)cc1	-16.7	-22.1	0.8%	-6.2%	8.91µM*	-5.3%
CC1CCN(C(=S)Nc2ccc(SC(F)F)cc2)CC1	59.1*	63.9*	0.6%	2.0%	-1.9%	1.8%
O=C(Nc1cccc(Cl)c1N1CCOCC1)c1cccnc1Cl	-0.7	5.1	0.7%	0.4%	-0.6%	1.7%
CCCOCc1cc(CN2CCN(c3ccccc3OC)CC2)c(O)c2ncccc12	nt	nt	nt	3.7%	39.8µM*	nt
Nc1ccc(NC(=O)c2cccs2)c(Cl)c1	32.3*	54.7*	-2.0%	-1.3%	-27.2%	5.1%
O=C(Cc1ccccc1F)Nc1ccccc1-c1ccccc1	27.5*	69.5*	0.7%	-0.2%	20.7%	4.1%
CS(=O)(=O)c1ccc2nc(NC(=O)c3cccc(Cl)c3)sc2c1	4.8	29.9	-10.3%	-18.1%	6.9%	0.1%
CCOc1ccc(S(=O)(=O)Nc2ccc3c(c2)N(C(C)=O)CCC3)cc1	nt	nt	nt	4.7%	?	nt
O=c1[nH]c2ccccc2nc1-c1c[nH]c2ccccc12	25.6*	34.4	-0.2%	5.8%	-1.9%	14.2%
